Reference: PubChem BioAssay AID1159580 (chemical genetic matrix, 2015)
In all, about 5,500 compounds went through this assay and about 2,000 (36%) were called active. Roughly 18% stayed inconclusive and do not appear here. Rule as the data show it: active = normalized growth mostly below about 0.91 (no sharp cut-off); inconclusive = no clear call, values can overlap the other calls; inactive = mostly above about 0.92. Some of the results follow.

Test: chemical genetic growth profiling, strain panel (AID 1159580);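 also: tested at 20 µM; growth read once vehicle control cultures reached saturation at 30 °C; 1 = growth at the plate median or of vehicle wells; lower values mean less growth of the strain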
Details: growth OD

Measured: normalized growth

CN(C)C(=O)Nc1ccc(Cl)c(Cl)c1
inactive: S. cerevisiae deletion strains, locus YJR075W, strain HOC1, hits give low values 0.958 | S. cerevisiae deletion strains, locus YKL009W, strain mrt4, hits give low values 0.97 | S. cerevisiae deletion strains, locus YKL068W, hits give low values 1 | S. cerevisiae deletion strains, locus YKL085W, strain MDH1 (second series), hits give low values 1 | S. cerevisiae deletion strains, locus YKL085W, strain MDH1, hits give low values 1 | S. cerevisiae deletion strains, locus YKL160W, strain elf1, hits give low values 0.955 | S. cerevisiae deletion strains, locus YKL190W, strain CNB1, hits give low values 0.996 | S. cerevisiae deletion strains, locus YKR001C, strain vps1, hits give low values 0.984 | S. cerevisiae deletion strains, locus YKR026C, strain gcn3, hits give low values 0.993 | S. cerevisiae deletion strains, locus YKR091W, strain srl3, hits give low values 0.982 | S. cerevisiae deletion strains, locus YLL001W, strain dnm1, hits give low values 0.901 | S. cerevisiae deletion strains, locus YLL026W, hits give low values 0.991 | S. cerevisiae deletion strains, locus YLL041C, strain sdh2, hits give low values 0.994 | S. cerevisiae deletion strains, locus YLR027C, strain aat2, hits give low values 0.969 | S. cerevisiae deletion strains, locus YLR039C, strain RIC1, hits give low values 1.04 | S. cerevisiae deletion strains, locus YLR058C, strain SHM2, hits give low values 0.991 | S. cerevisiae deletion strains, locus YLR102C, strain apc9, hits give low values 1 | S. cerevisiae deletion strains, locus YLR113W, strain HOG1, hits give low values 0.909 | S. cerevisiae deletion strains, locus YLR221C, strain rsa3, hits give low values 0.963 | S. cerevisiae deletion strains, locus YLR258W, strain gsy2, hits give low values 0.984 | S. cerevisiae deletion strains, locus YLR262C, strain YPT6 (second series), hits give low values 0.996 | S. cerevisiae deletion strains, locus YLR262C, strain YPT6, hits give low values 1.01 | S. cerevisiae deletion strains, locus YLR268W, strain sec22, hits give low values 0.988 | S. cerevisiae deletion strains, locus YLR320W, strain mms22, hits give low values 0.98 | S. cerevisiae deletion strains, locus YLR330W, strain CHS5, hits give low values 0.994 | S. cerevisiae deletion strains, locus YLR342W, strain FKS1 (second series), hits give low values 0.983 | S. cerevisiae deletion strains, locus YLR342W, strain FKS1, hits give low values 0.985 | S. cerevisiae deletion strains, locus YLR357W, strain rsc2, hits give low values 0.969 | S. cerevisiae deletion strains, locus YLR370C, strain arc18, hits give low values 0.965 | S. cerevisiae deletion strains, locus YLR371W, strain rom2, hits give low values 1 | S. cerevisiae deletion strains, locus YLR384C, strain iki3, hits give low values 1.01 | S. cerevisiae deletion strains, locus YLR418C, strain cdc73, hits give low values 0.85 | S. cerevisiae deletion strains, locus YML016C, strain PPZ1, hits give low values 0.993 | S. cerevisiae deletion strains, locus YML032C, strain rad52, hits give low values 0.994 | S. cerevisiae deletion strains, locus YML120C, strain ndi1, hits give low values 0.985 | S. cerevisiae deletion strains, locus YML124C, strain tub3, hits give low values 1 | S. cerevisiae deletion strains, locus YMR058W, strain fet3, hits give low values 0.992 | S. cerevisiae deletion strains, locus YMR078C, strain ctf18, hits give low values 0.999 | S. cerevisiae deletion strains, locus YMR125W, strain sto1, hits give low values 1.04 | S. cerevisiae deletion strains, locus YMR129W, hits give low values 0.991 | S. cerevisiae deletion strains, locus YMR205C, strain PFK2, hits give low values 0.917 | S. cerevisiae deletion strains, locus YMR223W, strain ubp8, hits give low values 0.987 | S. cerevisiae deletion strains, locus YMR231W, strain pep5, hits give low values 1 | S. cerevisiae deletion strains, locus YMR263W, strain SAP30, hits give low values 0.956 | S. cerevisiae deletion strains, locus YMR307W, strain GAS1, hits give low values 0.812 | S. cerevisiae deletion strains, locus YNL067W, strain RPL9B, hits give low values 0.986 | S. cerevisiae deletion strains, locus YNL071W, strain lat1, hits give low values 0.982 | S. cerevisiae deletion strains, locus YNL128W, strain TEP1, hits give low values 0.993 | S. cerevisiae deletion strains, locus YNL153C, strain GIM3, hits give low values 0.996 | S. cerevisiae deletion strains, locus YNL183C, strain NPR1, hits give low values 0.939 | S. cerevisiae deletion strains, locus YNL209W, strain ssb2, hits give low values 0.972 | S. cerevisiae deletion strains, locus YNL233W, strain BNI4, hits give low values 0.97 | S. cerevisiae deletion strains, locus YNL248C, strain rpa49, hits give low values 1.02 | S. cerevisiae deletion strains, locus YNL250W, strain rad50, hits give low values 1.01 | S. cerevisiae deletion strains, locus YNL271C, strain bni1, hits give low values 1 | S. cerevisiae deletion strains, locus YNL298W, strain CLA4, hits give low values 0.998 | S. cerevisiae deletion strains, locus YNL307C, strain MCK1, hits give low values 0.935 | S. cerevisiae deletion strains, locus YNL322C, strain KRE1 (second series), hits give low values 0.969 | S. cerevisiae deletion strains, locus YNL322C, strain KRE1, hits give low values 1 | S. cerevisiae deletion strains, locus YNR049C, strain mso1, hits give low values 0.987 | S. cerevisiae deletion strains, locus YNR052C, strain pop2, hits give low values 1.03 | S. cerevisiae deletion strains, locus YOL006C, strain TOP1, hits give low values 0.862 | S. cerevisiae deletion strains, locus YOL012C, strain htz1 1.04 | S. cerevisiae deletion strains, locus YOL147C, strain pex11, hits give low values 1 | S. cerevisiae deletion strains, locus YOR001W, strain rrp6, hits give low values 1 | S. cerevisiae deletion strains, locus YOR061W, strain CKA2, hits give low values 1 | S. cerevisiae deletion strains, locus YOR069W, strain VPS5, hits give low values 1 | S. cerevisiae deletion strains, locus YOR070C, strain gyp1, hits give low values 0.997 | S. cerevisiae deletion strains, locus YOR080W, strain dia2, hits give low values 1.01 | S. cerevisiae deletion strains, locus YOR083W, strain WHI5, hits give low values 0.927 | S. cerevisiae deletion strains, locus YOR106W, strain vam3, hits give low values 0.919 | S. cerevisiae deletion strains, locus YOR136W, strain idh2, hits give low values 0.997 | S. cerevisiae deletion strains, locus YOR144C, strain elg1, hits give low values 1.01 | S. cerevisiae deletion strains, locus YOR184W, strain ser1, hits give low values 0.929 | S. cerevisiae deletion strains, locus YOR231W, strain MKK1, hits give low values 0.991 | S. cerevisiae deletion strains, locus YOR265W, strain rbl2, hits give low values 0.992 | S. cerevisiae deletion strains, locus YOR270C, strain vph1, hits give low values 0.925 | S. cerevisiae deletion strains, locus YOR290C, strain snf2, hits give low values 0.926 | S. cerevisiae deletion strains, locus YOR316C, strain cot1, hits give low values 1 | S. cerevisiae deletion strains, locus YPL051W, strain arl3, hits give low values 0.956 | S. cerevisiae deletion strains, locus YPL055C, strain LGE1, hits give low values 0.95 | S. cerevisiae deletion strains, locus YPL078C, strain atp4, hits give low values 0.988 | S. cerevisiae deletion strains, locus YPL106C, strain sse1, hits give low values 0.981 | S. cerevisiae deletion strains, locus YPL240C, strain hsp82, hits give low values 0.982 | S. cerevisiae deletion strains, locus YPL241C, strain CIN2, hits give low values 1 | S. cerevisiae deletion strains, locus YPL256C, strain CLN2, hits give low values 0.975 | S. cerevisiae deletion strains, locus YPR119W, strain clb2, hits give low values 0.996 | S. cerevisiae deletion strains, locus YPR141C, strain kar3, hits give low values 1 | S. cerevisiae deletion strains, locus YPR163C, strain tif3, hits give low values 1 | S. cerevisiae deletion strains, locus YPR167C, strain met16, hits give low values 0.999 | S. cerevisiae deletion strains, strain wtn01, hits give low values 0.994 | S. cerevisiae strains, strain wild type, hits give low values 0.995
